Where “and” joins values, the source holds several entries; their conditions need not be identical. Equal entries are not always repeated. Calls of active or inactive are those of the source. Unless noted, calls follow the shape of the dose curve; as a rule, active = well fitted curve in the direction sought with a large enough effect in the repeat runs; inconclusive = weak or mixed curves; inactive = no such curve, though single readings can be large; an effect the other way counts as inactive or inconclusive.
What was measured:
[1] = qHTS assay to identify small molecule antagonists of the thyroid receptor (TR) signaling pathway (AID 743065); also: nearly all actives have a fitted effect of over 55% in size; also: potency is read from the fitted curve at half-maximal effect
Summary of the method: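 GH3.TRE-Luc rat pituitary cells carrying two TR response elements driving luciferase were plated for 4 h, given compound plus 1 nM T3 (final), and incubated 23.5 h at 37 C. ONE-Glo luminescence measured reporter inhibition; CellTiter-Fluor fluorescence tracked cytotoxicity.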

[2] = test system: thyroid hormone receptor (rat, GH3 cells); experiment: qHTS assay to identify small molecule agonists of the thyroid receptor (TR) signaling pathway (AID 743066; calls by dose curve)
[3] = target: Estrogen receptor (Homo sapiens) (UniProt P03372); experiment: qHTS assay to identify small molecule antagonists of the estrogen receptor alpha (ER-alpha) signaling pathway (AID 743069; active = well fitted curve in the direction sought with a large enough effect in the signal ratio in the repeat runs, not every such curve was filed as active; inconclusive = weak or mixed curves, or effect the other way; inactive = no such curve, though single readings can be large or run the other way; the % refers to the signal ratio; also: potency is read from the fitted curve at half-maximal effect)
Chain of Estrogen receptor (Homo sapiens) (P03372 whole entry, looked up): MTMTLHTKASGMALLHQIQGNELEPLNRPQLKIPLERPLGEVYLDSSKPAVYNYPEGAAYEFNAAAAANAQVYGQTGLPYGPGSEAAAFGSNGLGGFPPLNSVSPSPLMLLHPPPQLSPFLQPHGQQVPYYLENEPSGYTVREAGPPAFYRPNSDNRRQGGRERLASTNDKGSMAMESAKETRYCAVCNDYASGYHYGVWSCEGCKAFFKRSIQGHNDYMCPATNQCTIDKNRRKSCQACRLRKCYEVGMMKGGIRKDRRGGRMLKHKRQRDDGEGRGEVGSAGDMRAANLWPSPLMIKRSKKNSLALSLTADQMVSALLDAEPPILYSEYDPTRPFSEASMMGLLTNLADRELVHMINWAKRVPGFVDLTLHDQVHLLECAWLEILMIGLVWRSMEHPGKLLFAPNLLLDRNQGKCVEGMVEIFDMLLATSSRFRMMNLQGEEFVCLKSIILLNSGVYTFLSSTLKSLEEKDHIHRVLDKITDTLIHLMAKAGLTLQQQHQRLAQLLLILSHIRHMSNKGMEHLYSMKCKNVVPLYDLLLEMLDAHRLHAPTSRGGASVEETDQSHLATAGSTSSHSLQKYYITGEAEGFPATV
Summary of the method: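 Estradiol-stimulated ER-alpha-UAS-bla HEK293 cells, 18 hr compound exposure at 37C. LiveBLAzer B/G substrate, 2 hr RT, fluorescence read.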

[4] = qHTS assay to identify small molecule antagonists of the estrogen receptor alpha (ER-alpha) signaling pathway - cell viability counter screen (AID 743074; calls by dose curve;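 also: HEK293 cells carrying ER-alpha-UAS-bla reporter stimulated with 17beta-estradiol; nearly all actives have a fitted effect of over 45% in size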; also: potency is read from the fitted curve at half-maximal effect)
[5] = target: Estrogen receptor (Homo sapiens) (UniProt P03372); experiment: qHTS assay to identify small molecule agonists of the estrogen receptor alpha (ER-alpha) signaling pathway (AID 743075; calls by dose curve;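 also: HEK293 GripTite cells with ER-alpha and UAS-driven beta-lactamase reporter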; also: potency is read from the fitted curve at half-maximal effect)
[6] = target: Estrogen receptor (Homo sapiens) (UniProt P03372); experiment: qHTS assay to identify small molecule agonists of the estrogen receptor alpha (ER-alpha) signaling pathway using the BG1 cell line (AID 743079); also: nearly all actives have a fitted effect of over 20% in size; also: potency is read from the fitted curve at half-maximal effect
[7] = qHTS assay to identify small molecule antagonists of the estrogen receptor alpha (ER-alpha) signaling pathway using the BG1 cell line (AID 743080; calls by dose curve;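 also: BG1 cells stimulated with 17beta-estradiol alongside compound; nearly all actives have a fitted effect of over 25% in size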; also: potency is read from the fitted curve at half-maximal effect)
Summary of the method: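 Quantitative HTS on the Tox21 10K library: BG1 cells with endogenous ER-alpha and ERE-luciferase reporter, 17beta-estradiol stimulation, 21.5 h compound exposure, luminescence endpoint with parallel fluorescence cytotoxicity counter-read.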

[8] = target: Aromatase (Homo sapiens) (UniProt P11511); experiment: qHTS assay to identify aromatase inhibitors (AID 743083); also: nearly all actives have a fitted effect of over 55% in size; also: potency is read from the fitted curve at half-maximal effect
Chain of Aromatase (Homo sapiens) (P11511 whole entry, looked up): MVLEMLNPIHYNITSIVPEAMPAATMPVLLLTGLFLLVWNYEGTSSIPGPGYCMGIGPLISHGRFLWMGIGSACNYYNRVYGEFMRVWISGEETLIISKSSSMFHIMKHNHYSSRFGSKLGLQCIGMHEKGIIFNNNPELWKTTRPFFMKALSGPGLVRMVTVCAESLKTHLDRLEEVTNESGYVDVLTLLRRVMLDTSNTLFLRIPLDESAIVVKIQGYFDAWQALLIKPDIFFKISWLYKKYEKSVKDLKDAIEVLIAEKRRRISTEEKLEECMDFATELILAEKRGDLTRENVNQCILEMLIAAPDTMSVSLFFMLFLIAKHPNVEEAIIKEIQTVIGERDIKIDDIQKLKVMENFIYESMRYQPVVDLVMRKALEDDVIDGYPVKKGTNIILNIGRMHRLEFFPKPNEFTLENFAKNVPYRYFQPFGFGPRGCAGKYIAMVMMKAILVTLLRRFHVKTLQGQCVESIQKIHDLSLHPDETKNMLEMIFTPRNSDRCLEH

[9] = qHTS assay to identify aromatase inhibitors - cell viability counter screen (AID 743084);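 also: cells stimulated with testosterone during compound exposure; nearly all actives have a fitted effect of over 55% in size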; also: potency is read from the fitted curve at half-maximal effect
[10] = target: Aryl hydrocarbon receptor (Homo sapiens) (UniProt P35869); experiment: qHTS assay to identify small molecule that activate the aryl hydrocarbon receptor (AhR) signaling pathway (AID 743085); also: nearly all actives have a fitted effect of over 15% in size; also: potency is read from the fitted curve at half-maximal effect;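 as to activation: HG2L7.5c1 human HepG2 liver cells with stably integrated DRE-driven firefly reporter; series mostly up to about 70 µM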
Chain of Aryl hydrocarbon receptor (Homo sapiens) (P35869 whole entry, looked up): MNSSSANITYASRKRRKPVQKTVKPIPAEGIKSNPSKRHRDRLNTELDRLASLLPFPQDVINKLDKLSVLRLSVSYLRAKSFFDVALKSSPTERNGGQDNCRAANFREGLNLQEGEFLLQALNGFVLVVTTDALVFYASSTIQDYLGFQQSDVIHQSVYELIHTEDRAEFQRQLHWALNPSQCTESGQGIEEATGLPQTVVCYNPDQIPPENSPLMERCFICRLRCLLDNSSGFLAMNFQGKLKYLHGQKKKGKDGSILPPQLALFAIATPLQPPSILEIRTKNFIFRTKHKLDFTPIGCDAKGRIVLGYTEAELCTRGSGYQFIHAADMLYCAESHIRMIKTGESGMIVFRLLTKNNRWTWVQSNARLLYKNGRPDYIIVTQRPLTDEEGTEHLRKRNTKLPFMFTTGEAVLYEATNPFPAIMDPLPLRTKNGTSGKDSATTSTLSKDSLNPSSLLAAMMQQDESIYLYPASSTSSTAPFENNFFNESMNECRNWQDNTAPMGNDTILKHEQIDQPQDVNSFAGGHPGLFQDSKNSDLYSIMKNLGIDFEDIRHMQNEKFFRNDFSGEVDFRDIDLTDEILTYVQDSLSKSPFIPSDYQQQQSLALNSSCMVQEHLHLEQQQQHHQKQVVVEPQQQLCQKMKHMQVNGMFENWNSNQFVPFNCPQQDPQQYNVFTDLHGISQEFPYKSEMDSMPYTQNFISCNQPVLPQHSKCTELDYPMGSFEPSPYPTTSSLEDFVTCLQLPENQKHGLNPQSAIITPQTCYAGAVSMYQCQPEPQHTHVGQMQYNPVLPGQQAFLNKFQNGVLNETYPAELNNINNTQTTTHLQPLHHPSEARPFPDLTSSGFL
Summary of the method: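 HepG2 cells (HG2L7.5c1) stably carrying a firefly luciferase reporter driven by 20 dioxin responsive elements were exposed to compound for 24 h at 37C after a 5 h settling period; luminescence rise (ONE-Glo) indicated activation.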

[11] = qHTS assay to identify small molecule that activate the aryl hydrocarbon receptor (AhR) signaling pathway - cell viability counter screen (AID 743086); also: nearly all actives have a fitted effect of over 45% in size; also: potency is read from the fitted curve at half-maximal effect
Summary of the method: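 HepG2-AhR-luc (HG2L7.5c1) cells, 4000/well, were preincubated 5 h at 37C, exposed to compound in qHTS format for 24 hr at 37C, then given CellTiter-Fluor for 30 min; viability was read as fluorescence in the reporter wells.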

[12] = qHTS assay to identify small molecule antagonists of the peroxisome proliferator-activated receptor gamma (PPARg) signaling pathway - cell viability counter screen (AID 743194); settings: Potency: co-treated with 50 nM rosiglitazone unless noted; also: nearly all actives have a fitted effect of over 55% in size; also: potency is read from the fitted curve at half-maximal effect
Summary of the method: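 PPARg-UAS-bla HEK293H cells were plated, rested 5 h at 37 C, then treated with compounds plus rosiglitazone (50 nM final) for 17 h at 37 C; viability was then read by CellTiter-Glo luminescence after 30 min at room temperature.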

[13] = qHTS assay to identify small molecule antagonists of the estrogen receptor alpha (ER-alpha) signaling pathway using the BG1 cell line - cell viability counter screen (AID 743081);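 also: compound given together with 17beta-estradiol as the ER stimulus; nearly all actives have a fitted effect of over 45% in size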; also: potency is read from the fitted curve at half-maximal effect
[14] = qHTS assay for small molecule agonists of the antioxidant response element (ARE) signaling pathway - cell viability counter screen (AID 743203; calls by dose curve; also: nearly all actives have a fitted effect of over 55% in size; also: potency is read from the fitted curve at half-maximal effect)
Summary of the method: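 Compounds in DMSO were pinned onto ARE-bla HepG2 cells plated 5 hrs earlier at 2,000 cells/well. Sixteen hours later at 37C/5% CO2, CellTiter-Glo was added and luminescence measured after 30 min at room temperature.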

[15] = qHTS assay for small molecule activators of the heat shock response signaling pathway - cell viability counter screen (AID 743209); also: nearly all actives have a fitted effect of over 50% in size; also: potency is read from the fitted curve at half-maximal effect
Summary of the method: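 Counter screen for cytotoxicity in HeLa HSE-bla reporter cells. Treatment was 5 h at 37 C; viability was detected by luminescent ATP assay (CellTiter-Glo) in the same wells as the beta-lactamase read.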

[16] = qHTS assay for small molecule activators of the heat shock response signaling pathway (AID 743210; active = well fitted activation curve with a large enough effect in the signal ratio in the repeat runs, with a control signal flat, not every such curve was filed as active; inconclusive = weak or mixed curves; the % refers to the signal ratio;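 also: HeLa cells with beta-lactamase reporter driven by heat shock elements; series mostly up to about 63 µM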)
Summary of the method: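 Reporter gene assay: HeLa cells stably bearing an HSE-bla construct, compound treatment 5 h at 37 C, LiveBLAzer substrate 2.5 h at RT, fluorescence intensity.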

[17] = qHTS assay to identify small molecule agonists of the peroxisome proliferator-activated receptor delta (PPARd) signaling pathway - cell viability counter screen (AID 743211); also: nearly all actives have a fitted effect of over 55% in size; also: potency is read from the fitted curve at half-maximal effect
Summary of the method: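 PPARd-bla HEK293H cells (UAS-beta-lactamase reporter) were treated with compounds for 17 h at 37 C. Viability was then read in the same wells by CellTiter-Glo luminescence after 30 min at room temperature.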

[18] = target: Peroxisome proliferator-activated receptor gamma (Homo sapiens) (UniProt P37231); experiment: qHTS assay to identify small molecule antagonists of the peroxisome proliferator-activated receptor gamma (PPARg) signaling pathway (AID 743191; calls by dose curve; also: series mostly up to about 63 µM; nearly all actives have a fitted effect of over 30% in size)
Chain of Peroxisome proliferator-activated receptor gamma (Homo sapiens) (P37231 whole entry, looked up): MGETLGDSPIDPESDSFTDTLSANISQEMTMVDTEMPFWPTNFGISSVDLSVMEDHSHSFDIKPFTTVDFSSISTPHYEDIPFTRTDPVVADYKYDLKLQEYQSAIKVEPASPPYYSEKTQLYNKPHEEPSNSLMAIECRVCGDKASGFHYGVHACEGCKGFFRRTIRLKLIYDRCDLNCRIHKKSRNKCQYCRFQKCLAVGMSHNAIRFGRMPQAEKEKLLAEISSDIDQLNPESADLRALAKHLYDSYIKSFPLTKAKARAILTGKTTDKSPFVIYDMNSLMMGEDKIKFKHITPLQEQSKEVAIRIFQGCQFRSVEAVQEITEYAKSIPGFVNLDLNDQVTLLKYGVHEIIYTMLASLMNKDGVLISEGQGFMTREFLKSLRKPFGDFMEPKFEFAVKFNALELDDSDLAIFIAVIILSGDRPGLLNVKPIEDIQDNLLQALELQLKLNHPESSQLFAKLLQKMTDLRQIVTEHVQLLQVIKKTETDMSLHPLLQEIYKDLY
Summary of the method: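 GeneBLAzer PPARg UAS-bla HEK293H cells carrying a UAS-driven beta-lactamase reporter were plated at 3000 cells/well, preincubated 5 h at 37C, then given compound for 17 h at 37C; LiveBLAzer B/G FRET substrate was read after 1 h at room temperature.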

[19] = target: Peroxisome proliferator-activated receptor gamma (Homo sapiens) (UniProt P37231); experiment: qHTS assay to identify small molecule agonists of the peroxisome proliferator-activated receptor gamma (PPARg) signaling pathway (AID 743094; active = well fitted activation curve with a large enough effect in the signal ratio in the repeat runs, not every such curve was filed as active; inconclusive = weak or mixed curves, or effect the other way; inactive = no such curve, though single readings can be large or run the other way; the % refers to the signal ratio)
Summary of the method: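 Following 5 h plating at 37C, PPARg-bla HEK293H cells receive compound or DMSO for 17 h; fluorescence intensity is recorded after LiveBLAzer B/G loading for 1 h at room temperature.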

[20] = qHTS assay for small molecule agonists of the antioxidant response element (ARE) signaling pathway (AID 743202; active = well fitted activation curve with a large enough effect in the signal ratio in the repeat runs, not every such curve was filed as active; inconclusive = weak or mixed curves, or effect the other way; inactive = no such curve, though single readings can be large or run the other way; the % refers to the signal ratio; also: potency is read from the fitted curve at half-maximal effect)
Summary of the method: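 Compounds delivered in DMSO to ARE-bla HepG2 cells (2,000 cells/well, pre-incubated 5 h) and left 16 h at 37 C. LiveBLAzer B/G FRET substrate then added for 2 h at RT before fluorescence reading.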

Measured: Potency

CC1(C)CC/C(=C/c2ccc(Cl)cc2)C1(O)Cn1cncn1 (centres undefined)
active: [1] 54.2 µM | [10] 8.6 µM
inactive: [2] | [3] | [4] | [5] | [6] | [7] | [8] | [9] | [11] | [12]

O=C(O)COc1nc(Cl)c(Cl)cc1Cl
not listed: [4] | [9] | [11] | [12] | [18] | [19] | [20]
inactive: all other assays above

C=CCC1=C(C)C(OC(=O)C2C(C=C(C)C)C2(C)C)CC1=O (centres undefined)
active: [1] 25.8 µM | [3] 58.3 µM [fluorescent] | [4] 46.3 µM | [7] 36.4 µM | [8] 47.2 µM | [9] 25.8 µM | [12] 58.3 µM | [14] 51.5 µM | [15] 46.3 µM
inactive: [2] | [5]

O=c1ssc(Cl)c1Cl
active: [1] 27.3 µM | [8] 15.4 µM | [9] 17.2 µM | [12] 38.9 µM | [14] 24.3 µM | [15] 49 µM | [17] 49 µM
inactive: [2] | [3] | [4] | [6] | [7] | [10] | [11]

Cc1cc(C)c(C2=C(OC(=O)CC(C)(C)C)C3(CCCC3)OC2=O)c(C)c1
not listed: [18] | [19] | [20]
inactive: all other assays above

ClCc1ccc(Cl)cc1Cl
not listed: [12] | [18] | [19] | [20]
inactive: all other assays above

O=C(NC(=O)c1c(F)cccc1F)Nc1cc(Cl)c(OC(F)(F)C(F)F)c(Cl)c1
active: [10] 0.137 µM
not listed: [6] | [7] | [14] | [19] | [20]
inactive: all other assays above

CC(C)OC(=O)C(O)(c1ccc(Cl)cc1)c1ccc(Cl)cc1
active: [1] 61.1 µM | [3] 38.9 µM [inhibitor]
not listed: [8] | [12] | [14] | [18]
inactive: all other assays above

CCCCCCCCCBr
not listed: [18] | [19]
inactive: all other assays above

ClC1=C(Cl)C2(Cl)C3C(Cl)C=CC3C1(Cl)C2(Cl)Cl (centres undefined)
active: [1] 43.5 µM and 54.5 µM | [8] 68.6 µM | [12] 55.2 µM and 24.5 µM | [14] 61.1 µM | [17] 38.9 µM
not listed: [4] | [15] | [16] | [18] | [20]
inactive: all other assays above

O=C1c2ccccc2C(=O)C1C(=O)C(c1ccccc1)c1ccc(Cl)cc1 (centres undefined)
active: [1] 15.4 µM | [3] 5.49 µM [inconclusive] | [4] 43.6 µM | [8] 54.5 µM | [12] 11 µM | [14] 30.6 µM | [17] 24.5 µM
inactive: [2] | [5] | [6] | [10] | [11]

Cc1c(Cl)c(=O)oc2cc(OP(=O)(OCCCl)OCCCl)ccc12
not listed: [9] | [10] | [13] | [14]
inactive: all other assays above

CC(=O)C(Cl)(Cl)Cl
active: [1] 2.35 µM | [3] 1.88 µM [inconclusive] | [13] 23.5 µM | [8] 13.2 µM | [9] 18.7 µM | [11] 23.5 µM | [14] 0.743 µM
inactive: [2] | [4] | [10] | [19] | [15]

N#C/C=C/C#N
active: [1] 32.1 µM | [5] 45.7 µM [inconclusive] | [8] 28.6 µM
inactive: [2] | [3] | [4] | [6] | [13] | [10] | [11] | [15]

BrCBr
not listed: [14] | [18]
inactive: all other assays above

C1CCC2CCCCC2C1 (centres undefined)
not listed: [18] | [20]
inactive: all other assays above

ClC1=C(Cl)[C@]2(Cl)[C@H]3[C@H]([C@H]4C=C[C@H]3C4)[C@@]1(Cl)C2(Cl)Cl
active: [1] 68.6 µM | [6] 27.3 µM
not listed: [12] | [18] | [20]
inactive: all other assays above

ClC(Cl)=C(c1ccc(Cl)cc1)c1ccc(Cl)cc1
active: [1] 55.8 µM and 30.6 µM | [15] 50.2 µM and 17.4 µM | [17] 24.5 µM
not listed: [6] | [14] | [16] | [18] | [20]
inactive: all other assays above

CCCCCCCCCCCCCN1CC(C)OC(C)C1 (centres undefined)
not listed: [17] | [18] | [20]
inactive: all other assays above

COC(=O)N(C(=O)N1CO[C@@]2(C(=O)OC)Cc3cc(Cl)ccc3C2=N1)c1ccc(OC(F)(F)F)cc1
inactive: [2] | [4] | [7] | [13] | [9] | [10] | [11] | [15] | [17]
active: [1] 11.8 µM | [3] 47.3 µM [cytotoxic]

CC(C)CCCCCOC(=O)c1ccccc1C(=O)OCCCCCC(C)C
not listed: [14] | [15]
inactive: all other assays above

NNC(=O)c1ccccc1
active: [6] 19.9 µM | [10] 15.8 µM
not listed: [15]
inactive: all other assays above

Oc1ccc(C2(c3ccc(O)cc3)CCCCC2)cc1
inactive: [2] | [13] | [10]
active: [1] 36.5 µM | [3] 0.52 µM [inconclusive] | [5] 52.1 µM [inconclusive] | [6] 0.818 µM | [8] 51.6 µM | [9] 25.9 µM | [12] 41.3 µM | [17] 41.3 µM

CN(C)C1CSSSC1
active: [20] 34.3 µM
not listed: [11] | [15] | [18]
inactive: all other assays above

CC(=O)c1cc(C(C)(C)C)cc2c1CCC2(C)C
active: [1] 48.6 µM | [8] 68.6 µM
not listed: [4] | [7] | [9] | [15] | [16] | [17]
inactive: all other assays above

Cc1ccc(OP(=O)(Oc2ccccc2)Oc2ccccc2)cc1
active: [6] 3.91 µM
not listed: [4] | [10] | [14] | [18] | [20]
inactive: all other assays above

CNC(C)Cc1ccc2c(c1)OCO2 (centres undefined)
not listed: [13] | [14] | [15] | [16] | [17]
inactive: all other assays above

CCCN(CCC)CCc1c[nH]c2ccccc12
active: [1] 30.2 µM
not listed: [11] | [13] | [16] | [20]
inactive: all other assays above
